Measured values taken from PubChem BioAssay (Tox21).
Several values for one entry are separate records, joined by “and”; a condition that tells them apart may be missing. Equal entries are not always repeated. Records with an inconclusive call do not appear. Activity calls are given as the source filed them. Calls follow the shape of the dose curve; as a rule, active = well fitted inhibition curve with a large enough effect in the repeat runs; inconclusive = weak or mixed curves; inactive = no such curve, though single readings can be large or run the other way.

target: Cytochrome P450 2C9 (Homo sapiens) (UniProt P11712); test: Cytochrome P450 Family 2 Subfamily C Member 9 (CYP2C9) small molecule antagonists: luciferase reporter qHTS assay (AID 1671198); conditions: P450-Glo CYP2C9 enzyme assay, luciferin luminescence; series mostly up to 115 µM; activity change, negative = inhibition: at the top concentration; also: nearly all actives have a fitted effect of over 50% in size
Excerpt: U.S. Tox21 Program National Center for Advancing Translational Sciences [NCATS] U.S. Environmental Protection Agency [EPA] National Institutes of Environmental Health Sciences [NIEHS] National Toxicology Program [NTP] U.S. Food and Drug Administration [FDA] Tox21 Assay Overview: Cytochrome P450 (CYP) enzymes are membrane-bound hemeproteins that play a key role in metabolism of drugs and xenobiotics. Evaluation of the effect of chemicals on CYP isozymes is useful to minimize the adverse drug reactions and toxicities in drug development process. Tox21 chemicals were tested for their effect on CYP enzyme activities by using P450-Glo (TM) screening systems (Promega Corporation, Madison, WI). These systems provide a luminescent method containing proluciferin substrates and are converted to luciferin products by CYP isozymes. The luciferin products formed are detected with a luciferin detection reagent, and the amount of light produced is proportional to CYP activity. P450-Glo (TM) CYP2C9 screening system (Catalog. No. V9790) was used to detect the compounds that interfere in CYP2C9 activity.
Tox21 Assay Protocol Summary: Two ul of enzyme-substrate mix was dispensed into medium binding white/solid 1536-well plates (Greiner Bio-One North America Inc., Monroe, NC) using a BioRaptr Flying Reagent Dispenser (FRD, Beckman Coulter, Brea, CA). […] The assay plates were incubated at room temperature for 10 min. Then 2 ul of NADPH regeneration solution was added to each well of the assay plates using an FRD and incubated at 37C for 1 h. The reaction was stopped by adding 4 ul of detection reagent using an FRD and after 20 min incubation at room temperature the luminescence signal was measured using a ViewLux plate reader (Perkin Elmer, Shelton, CT). Data were expressed as relative luminescence units.
% is scaled to controls: 0 for no effect and ±100 for the full control effect; potency is read from the fitted curve at half-maximal effect.

Chain of Cytochrome P450 2C9 (Homo sapiens) (P11712 whole entry, looked up): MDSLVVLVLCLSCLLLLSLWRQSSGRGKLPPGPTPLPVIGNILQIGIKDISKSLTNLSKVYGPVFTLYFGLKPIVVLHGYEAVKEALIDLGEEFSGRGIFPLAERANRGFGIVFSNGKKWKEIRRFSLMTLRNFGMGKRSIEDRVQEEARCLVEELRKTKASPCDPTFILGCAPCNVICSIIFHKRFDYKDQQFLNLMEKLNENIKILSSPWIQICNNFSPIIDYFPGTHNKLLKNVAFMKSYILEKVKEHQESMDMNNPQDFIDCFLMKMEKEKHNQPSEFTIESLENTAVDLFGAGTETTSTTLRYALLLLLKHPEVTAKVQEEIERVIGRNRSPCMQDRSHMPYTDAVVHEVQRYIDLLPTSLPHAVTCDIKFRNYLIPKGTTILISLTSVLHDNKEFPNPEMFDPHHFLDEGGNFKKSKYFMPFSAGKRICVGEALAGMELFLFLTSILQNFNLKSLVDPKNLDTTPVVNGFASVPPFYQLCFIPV

| SMILES | Potency | activity change, negative = inhibition |
| --- | --- | --- |
| O=c1[nH]c(Cl)c(Cl)cc1Cl | 39.9 µM (active) |  |
| O=S1OCC2C(CO1)C1(Cl)C(Cl)=C(Cl)C2(Cl)C1(Cl)Cl (stereo not given) | 35.6 µM (active) and 31.7 µM (active) |  |
| CCCCON=O |  | -7.19% (inactive) |
| CC(C)C(Nc1ccc(C(F)(F)F)cc1Cl)C(=O)OC(C#N)c1cccc(Oc2ccccc2)c1 (stereo not given) | 6.38 µM (active) |  |
| COP(=S)(NC(C)C)Oc1ccc(C)cc1[N+](=O)[O-] (stereo not given) | 2.52 µM (active) |  |
| N#CC(C#N)=NNc1cccc(Cl)c1 | 8.94 µM (active) |  |
| O=C(CCCCl)c1ccc(F)cc1 |  | -9.55% [at 53 µM] (inactive) |
| CCOP(=S)(NC(C)C)Oc1ccccc1C(=O)OC(C)C (stereo not given) | 1.42 µM (active) |  |
| O=[N+]([O-])c1ccc(CCl)cc1 |  | 10.8% (inactive) |
| CC1CCCC1 | 8.8 µM (active) |  |
| [O]=[Cr][O][Cr]=[O] |  | -5.64% (inactive) |
| C=CC(=O)[O][Sn]([CH2]CCC)([CH2]CCC)[CH2]CCC | 12.6 µM (active) |  |
| O=P(Cl)(Cl)Cl |  | -4.26% (inactive) |
| O=S(=O)(O)F |  | -18.7% (inactive) |
| COC(=O)C(C)N(C(=O)c1ccco1)c1c(C)cccc1C (stereo not given) | 31.7 µM (active) |  |
| CN1CCc2cc3c(cc2C1O)OCO3 (stereo not given) |  | -13.8% (inactive) |
| CC(Cc1ccc2c(c1)OCO2)NO (stereo not given) | 34.4 µM (active) |  |
| O=C1C(Cl)=C(Cl)C(=O)C(Cl)=C1Cl | 5.01 µM (active) and 8.94 µM (active) |  |
| CCn1cc[n+](C)c1 (tested in a mixture with another compound) |  | 0.0368% (inactive) |
| C=C(C)C(=O)[O][Sn]([CH2]CCC)([CH2]CCC)[CH2]CCC | 11.2 µM (active) |  |

| SMILES | Potency | activity change, negative = inhibition |
| --- | --- | --- |
| c1ccc(Nc2ccc(Nc3ccccc3)cc2)cc1 | 11.2 µM (active) |  |
| CC[N+]1(CC)CCC(OC(=O)C(O)(c2ccccc2)c2ccccc2)C1 (stereo not given) |  | -4.91% [at 53 µM] (inactive) |
| CNC(=O)CSP(=O)(OC)OC |  | -18.8% (inactive) |
| C[N+]1(C)[C@@H]2CC[C@H]1CC(OC(=O)C(CO)c1ccccc1)C2 (stereo not given in full) |  | -0.446% [at 53 µM] (inactive) |
| Cc1ccc([N+](=O)[O-])[c]2c1[O][Hg]2 | 0.871 µM (active) |  |
| CC(O)C(=O)[O][Hg][c]1ccccc1 (stereo not given) | 1.78 µM (active) |  |
| O=C(N[C@@H]1N=C(c2ccccc2F)c2cccc3c2N(CC3)C1=O)c1cc2ccccc2[nH]1 | 4.9 µM (active) |  |
| CCCCCON=O |  | 1.07% (inactive) |
| CO/N=C(\C(=O)OC)c1ccccc1CO/N=C(\C)c1cccc(C(F)(F)F)c1 | 8.94 µM (active) |  |
| CCOP(=O)(OCC)Oc1nc(Cl)c(Cl)cc1Cl | 35.4 µM (active) |  |
| C#CCC1=C(C)C(OC(=O)C2C(C=C(C)C)C2(C)C)CC1=O (stereo not given) | 12.5 µM (active) |  |
| CCOP(=O)(OCC)Oc1cc(C)nc(C(C)C)n1 |  | -22.2% (inactive) |
| Cc1ccccc1OP(=O)(Oc1ccccc1C)Oc1ccccc1C | 5.66 µM (active) |  |
| [F][Sn]([c]1ccccc1)([c]1ccccc1)[c]1ccccc1 | 2 µM (active) |  |
| CCCCC(CC)COC(=O)c1ccccc1C(=O)OCC(CC)CCCC (stereo not given) | 9.47 µM (active) |  |
| O=[N+]([O-])c1ccc(Cl)c(Cl)c1Cl |  | -5.24% (inactive) |
| CN1C(=O)[C@@H](NC(=O)c2cc3ccccc3[nH]2)N=C(c2ccccc2)c2ccccc21 | 4.9 µM (active) |  |
| COP(=S)(OC)Oc1nc(Cl)c(Cl)cc1Cl | 25.2 µM (active) |  |
| CNC(C)(C)Cc1ccccc1 |  | 4.02% [at 53 µM] (inactive) |
| CCNS(=O)(=O)C(F)(F)C(F)(F)C(F)(F)C(F)(F)C(F)(F)C(F)(F)C(F)(F)C(F)(F)F | 1.52 µM (active) |  |
